This passage reports growth inhibition results from PubChem BioAssay (NCI).

Where “and” joins values, the source holds several entries; their conditions need not be identical. Equal entries are not always repeated. This is part of a sample that, as a whole, favours compounds with a hit. Of some 79,000 tested, about 15% had one in any assay. Values without a mark were called inactive. Rule as the data show it: active = growth inhibition above about 70%; inactive = the rest.

The experiment can be described thus: NCI Yeast Anticancer Drug Screen. Data for the mlh1 rad18 strain (AID 175). As to conditions: S. cerevisiae mlh1 rad18 strain growth inhibition, hits give high values; at 50.0 µM unless noted. The method in brief:
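Inhibition values reflect reduced growth of mutant yeast versus vehicle-treated controls following compound exposure; the mutations affect DNA damage repair.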
As for `Clc1cccc(Cl)c1C1SCc2nc3cc4ccccc4cc3n21` (centres undefined), the growth inhibition was 14%.

Take `COc1ccc(C(=O)/C=C/N)c(OC)c1`: the growth inhibition is 10.9%.

Consider `O=C1N=C2Sc3ccc4ccccc4c3N2C1=O`, for which the growth inhibition was 11.2%.

In the case of `COC1C(O)C(n2ncc3c(SC)nc(SC)nc32)OC1C(O)CO` (centres undefined), the growth inhibition is 14.4%.

In the case of `CCNC(=O)CCCC(=O)OC`, the growth inhibition was 2.2%.

Take `Cc1ccc2nc(=O)c3cccnc3n2c1`: the growth inhibition is 12.8%.

On to `S=C(Nc1ccc2c(c1)oc1ccccc12)c1cccs1`, for which the growth inhibition is -4.6%.

Regarding `O=C1C(N2CCCCC2)=C(c2ccccc2)c2ccccc21`, the growth inhibition was -10.2%.

Consider `CCOC(=O)CNC(=O)SCc1ccccc1`, for which the growth inhibition is 1.45%.

For the molecule `OCCN1CCCCCCC1`, the growth inhibition is -7.5% and -0.3%.

`Cc1cc(C(=O)O)c(C(=O)O)c(Cl)n1`: the growth inhibition was 4.8%.

On to `CC(=O)N(C(=O)CC(=O)NNCc1ccccc1Cl)c1ccc(Cl)cc1`, for which the growth inhibition is 6.3%.

Take `NC(=O)c1ccc(-c2csc(=S)[nH]2)s1`: the growth inhibition is -5.35%.

For the molecule `O=C1CCC(=O)N1N1C(=O)CCC1=O`, the growth inhibition is 3.35%.

Consider `O=[N+]([O-])c1ccc(-n2nnc(C3=NCCCN3)c2-c2ccc(Cl)cc2)cc1`, for which the growth inhibition is -19.6%.

Consider `Clc1nc(-c2ccccc2)ns1`, for which the growth inhibition is -10.4%.

On to `CC1(C)SC(c2ccccc2)SC(c2ccccc2)S1` (centres undefined), for which the growth inhibition is 17.4%.

Consider `CS(=O)(=O)Nc1c(-c2ccccc2)oc2ccccc2c1=O`, for which the growth inhibition is -3.85%.

`COc1cc(CNc2ccccc2)ccc1O`: the growth inhibition was -8.4%.
